The record followed here is PubChem BioAssay AID602139 (NMMLSC, 2011).

For the test, the system named is Botulinum neurotoxin type A light chain protease (Clostridium botulinum A str. ATCC 3502). In words: inhibition of botulinum toxin A LC protease – biochemical, flow cytometry, cherry pick 1, confirmation (AID 602139). As to conditions: multiplex microsphere protease assay, at 10 µM, stronger effect = higher value. A general note: In flow cytometry, cells or beads pass a laser one at a time.

Molecules are shown by their SMILES. The list shows a part of the results. A number with no mark means an inactive call. Rule as the data show it: active = inhibition above about 32%; inactive = the rest.

The term inhibition denotes the drop in the measured response relative to a control, in per cent.

In the case of `COc1ccccc1CNC(=O)C1Cc2ccccc2C(=O)O1` (stereo unspecified), the inhibition was -0.4%. With `Cc1cc(S(=O)(=O)NC2CCCC2)ccc1-n1cnnn1` the figure was 0.3%; with `O=C(O)c1cc(S(=O)(=O)NC2CCCc3ccccc32)ccc1O` (stereo unspecified), 0.7%. With `COc1ccccc1-n1c(-c2cc(-c3ccco3)[nH]n2)n[nH]c1=S` the figure was 1.5%; with `CC(=O)c1cccc(NC(=O)N2CCCC2C(=O)NCCc2ccccc2)c1` (stereo unspecified), 1.9%; with `COCCn1nnnc1C(c1cc2ccc(OC)cc2[nH]c1=O)N1CCc2ccccc2C1` (stereo unspecified), 1.1%.

`CC(C)Cc1nnc(NC(=O)CCC(=O)Nc2ccc3cn[nH]c3c2)s1`: the inhibition is -0.8%.

With `Cc1ccc2[nH]cc(CCNC(=O)C3CCCCC3)c2c1`, the inhibition is -0.1%. With `O=S(=O)(NC1CCCCC1N1CCC(O)CC1)c1ccc(Cl)cc1` (stereo unspecified) the figure was -1%; with `COCc1cc(=O)[nH]c(SC)n1`, 0.2%.

For the compound `Brc1ccc2ncnc(NCc3cccnc3)c2c1`, the inhibition was -2.2%. With `Cc1c(NC(=O)c2cccnc2)c(=O)n(-c2ccccc2)n1C` the figure was 0.8%; with `O=C(Nc1nnc(CCc2ccccc2)s1)C1CCCO1` (stereo unspecified), -0.5%. With `Nc1ccccc1Sc1cc(Cl)nnc1Cl` the figure was -0.2%; with `CCOCC(=O)NCc1ccc2c(c1)cc(C)n2C`, 1.8%.

As to `COc1ccc(C(=O)Nc2nc(-c3ccc(OC)cc3)c(-c3ccc([N+](=O)[O-])cc3)s2)cc1`, the inhibition is 15.9%.

With `CC(=O)Nc1ccc(Oc2ccc3c(c2)C(=O)NC3=O)cc1`, the inhibition is 0.3%. Consider `CC1CCc2c(sc3nc4n(c(=O)c23)CCS4)C1` (stereo unspecified), for which the inhibition was 0.4%. With `CCOc1ccc(NC(=O)CC(Cc2ccc(Cl)cc2)C(=O)O)cc1` (stereo unspecified) the figure was -0.4%; with `COc1ccccc1C1CCN(C(=S)Nc2ccc(Br)cc2)CC1`, 0.8%. With `OC(c1ccc(Cl)cc1)C(CN1CCOCC1)c1ccccc1` (stereo unspecified) the figure was 2.5%.
